Assay outcomes as filed in PubChem BioAssay.
Most compounds without a hit are left out; they make up all but 11% or so of the library.
Pf growth 96h: P. falciparum growth inhibition at 96 hours. P. falciparum luciferase reporter growth, 96 h. Potency, µM (series often up to 28.7 µM), without a hit: at the top dose activity change, negative = inhibition, actives largely listed as inhibitors. hit rate 6.9% among 320,000
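Parasite growth measured via integrated firefly luciferase reporter in P. falciparum. Infected erythrocytes at 2% hematocrit, 0.05% parasitemia final were treated 96 hours at 37 C under 5% CO2, and luminescence was read.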
AmpC detergent: inhibitors of E. coli AmpC beta-lactamase with detergent; P00811; Potency, µM (series often up to 114 µM), without a hit: top-dose activity change, negative = inhibition, most hits filed as inhibitors; AmpC hydrolysis of nitrocefin, absorbance 480 nm, 0.01% Triton; AID 485294; hit rate 0.041% among 370,000;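 also: 0% = no-compound wells and -100% = no-enzyme wells; nearly all actives have a fitted effect of over 25% in size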
Target sequence (P00811 whole entry, looked up): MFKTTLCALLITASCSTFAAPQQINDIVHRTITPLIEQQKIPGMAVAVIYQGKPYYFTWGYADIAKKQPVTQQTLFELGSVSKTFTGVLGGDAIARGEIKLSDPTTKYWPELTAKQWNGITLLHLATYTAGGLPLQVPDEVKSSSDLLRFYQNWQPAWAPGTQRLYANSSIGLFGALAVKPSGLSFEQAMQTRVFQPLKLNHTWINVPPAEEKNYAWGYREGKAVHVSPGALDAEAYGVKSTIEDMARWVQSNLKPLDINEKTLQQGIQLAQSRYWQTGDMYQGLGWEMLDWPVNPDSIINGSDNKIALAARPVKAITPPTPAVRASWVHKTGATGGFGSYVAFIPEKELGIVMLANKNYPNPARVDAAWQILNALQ
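20 mM phosphate pH 7.0 + 0.01% (detergent screen) or 0.0001% Triton X-100; 5.3 nM AmpC reagent; cpd preinc 15 min RT; nitrocefin (800 uM stock) to start; A480 q20 s × 4 min; Activity was normalised to no-enzyme and no-compound control wells.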
HCV inhibitor: blocks hepatitis C virus; Huh7.5.1 HCVcc-Cre infection, luciferase reporter, 44 h; hit rate 3.4% among 340,000; Potency, µM (titrated, usually from 41.8 µM), without a hit: at the highest dose activity change, negative = inhibition, most hits filed as inhibitors
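After 44 h co-culture of compound, cells and HCVcc-Cre (~0.5 moi), substrate is added for 15 min at room temperature and luciferase measured over 15 sec. Cells were seeded at 1,000/well and pre-cultured 4 h.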
AMA1-RON2 inh: inhibitors of Plasmodium falciparum AMA1-RON2 interaction. AlphaScreen AMA1-biotinylated RON2 peptide binding. Potency, µM (top dose mostly 58.2 µM), for inactives: at the highest dose activity change, negative = inhibition, most hits filed as inhibitors. hit rate 0.2% among 360,000. AID 720542;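 also: 0% = vehicle wells and -100% = peptide control; nearly all actives have a fitted effect of over 45% in size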
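AMA1 (3D7) with his tag at 25 nM final met compounds first, then biotinylated RON2 peptide at 25 nM; detection used donor plus acceptor beads, 10 µg/mL apiece, read by AlphaScreen after 30 min at room temperature.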
Pf growth 48h: inhibits P. falciparum growth in the first generation, 48 h; P. falciparum luciferase growth in erythrocytes, 48 h; Potency, µM (titrated, usually from 28.7 µM), without a hit: at the top dose activity change, negative = inhibition, most hits filed as inhibitors; hit rate 5.9% among 310,000
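Parasite viability was followed by luminescence of a genomically integrated firefly luciferase. Cultures held 0.1% parasitemia at 2% hematocrit (final), incubated under 5% CO2 at 37 C.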
AmpC inh no detg: AmpC beta-lactamase inhibition without detergent | P00811 | AmpC nitrocefin hydrolysis, absorbance 480 nm, 0.0001% Triton | Potency, µM (doses to about 57.1 µM), without a hit: at the highest dose activity change, negative = inhibition, hits mostly inhibitors | hit rate 0.52% among 330,000 | AID 485341;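 also: plate controls were no compound for no effect and no enzyme for full effect; nearly all actives have a fitted effect of over 20% in size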
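AmpC (5.3 nM in the dispensed reagent) in 20 mM phosphate pH 7.0 with 0.01% (detergent screen) or 0.0001% Triton X-100 was preincubated with compounds for 15 min at room temperature. Nitrocefin was then added from an 800 uM solution, and hydrolysis was followed at 480 nm.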
An asterisk follows results filed as active; ? = inconclusive; . = no result shown; [ ] = dose if it differs, or a comment. Calls follow the shape of the dose curve; as a rule, active = well fitted curve in the direction sought with a large enough effect; inconclusive = small, poorly fitted or top-dose-only effect, or another doubt; inactive = no such curve, though single readings can be large; an effect the other way counts as inactive or inconclusive. Unless noted, % is scaled to controls: 0 for no effect and ±100 for the full control effect; potency is read from the fitted curve at half-maximal effect.

SMILES	Pf growth 96h	AmpC detergent	HCV inhibitor	AMA1-RON2 inh	Pf growth 48h	AmpC inh no detg
CS(=O)(=O)N(Cc1ccccc1)c1ccc(C(=O)N2CCN(c3cccc(Cl)c3)CC2)cc1	.	-8.2%	8.91µM*	-1.5%	?	116.4%
CCOC(=O)c1ccc(S(=O)(=O)Nc2nc3cc(S(=O)(=O)NC4=NCCCCC4)ccc3s2)cc1	13.1µM*	-5.7%	-17.9%	2.8%	-1.2%	-51.2%
CNC1=CN(O)C(c2ccccc2)=c2cc(Cl)ccc2=N1	13.5µM*	.	.	.	19µM*	.
COc1ccc(CNc2oc(-c3ccccc3)nc2C#N)cc1	8.28µM*	?	-14.2%	?	20.2%	-13.0%
CCCCNC(=S)Nc1ccc(F)cc1	-28.4%	?	4.3%	-8.2%	-23.6%	28.3%
CCCc1nn2c(=O)cc(COC(=O)c3ccc4c(c3)OCO4)nc2s1	.	19.2%	.	.	.	.
COc1ccccc1N1CCN(C(=O)c2ccc3[nH]c4c(c3c2)CC(C)CC4)CC1 (configuration not stated)	-82.9%	?	11.2µM*	?	?	60.1%
Cc1ccc(C(=O)c2cn(Cc3ccccc3C)c3nc(C)ccc3c2=O)cc1	.	16.1%	.	.	.	.
Cc1nn(-c2nc3ccccc3s2)c(C)c1Oc1ccccc1O	327.6%	-12.9%	10µM*	4.0%	177.1%	-26.1%
C=CCn1c(SCC(=O)Nc2ccc(F)cc2)nc2ccccc2c1=O	5.22µM*	6.6%	-19.7%	5.9%	?	-5.1%
O=C(CSc1nc(=O)[nH]c2c1CCCC2)NCc1ccccc1Cl	.	9.9%	.	.	.	.
Cc1c(CC(=O)N2CCCCC2)c(=O)oc2cc3occ(C(C)(C)C)c3cc12	.	-4.2%	.	.	.	.
COc1ccc(-c2[nH]nc3c2C(c2ccccc2OC(=O)N2CCOCC2)C(C#N)=C(N)O3)cc1 (configuration not stated)	29.7%	?	11.2%	-8.5%	?	-20.9%
Cc1ccc(NC(=O)COc2ccccc2C(=O)Nc2ccccc2)cc1Cl	-95.4%	0.5%	-8.9%	0.0%	?	-33.0%
CCCCNC(=O)Cn1ncc2c(C)n(Cc3cccc(Cl)c3)c(C)c2c1=O	.	14.9%	.	.	.	.
CCC(=O)OC1(C(=O)CCl)[C@@H](C)C[C@H]2[C@@H]3CCC4=CC(=O)C=C[C@]4(C)[C@@]3(F)[C@@H](O)C[C@@]21C (some centres not stated)	5.22µM*	1.4%	30.3%	7.4%	2.33µM*	2.9%
COc1ccc(Nc2nnc(SCC(=O)c3cc(C)n(CC4CCCO4)c3C)s2)cc1 (configuration not stated)	.	-2.1%	?	-29.3%	5.86µM*	0.8%
O=C1c2ccccc2C(=O)c2c1oc(C(F)(F)F)c2C(=O)c1ccccc1	0.131µM*	-8.4%	22.4µM*	?	?	-3.1%
COc1ccccc1NC(=O)c1ccc(NC(=O)C2CC2C)cc1 (configuration not stated)	.	.	?	10.8%[11.6 µM]	.	-34.2%
C/C(CCN1CCCCc2nc(C)c(C)cc21)=N\O[C@H](C)c1cn([C@H](CO)Cc2ccccc2)nn1	?	?	-5.6%[8.37 µM]	.	?	200.2%
COc1ccc(Nc2nnc(SCC(=O)N3CCCC3)s2)cc1	?	3.6%	-8.5%	8.0%	.	-14.8%
Cc1ccccc1CNC(=O)CCS(=O)(=O)c1cc2c3c(c1)CCN3C(=O)CC2	.	0.7%	.	.	.	.
COc1ccc(-c2ccc(NS(=O)(=O)c3ccccc3Cl)cc2)nn1	.	17.4%	.	.	.	.
CCN(CC)C(=O)Cn1cc(S(=O)(=O)CC(=O)Nc2cccc(NC(C)=O)c2)c2ccccc21	.	.	.	0.0%	.	.
CCOc1cc(NC(C)=O)ccc1C(=O)OC	-18.4%	.	.	.	-1.2%	.
SMILES	Pf growth 96h	AmpC detergent	HCV inhibitor	AMA1-RON2 inh	Pf growth 48h	AmpC inh no detg
CCOc1ccccc1NC(=O)Nc1ccc(Cl)cc1	?	?	?	24.3%	?	-5.4%
Cc1ccc(CCNC(=O)Cn2ncc3c([nH]c4ccc(C)cc43)c2=O)cc1	.	1.8%	.	.	.	.
COc1cc(C)c(CN2CCC(Cc3ccccc3)CC2)cc1C	?	?	12.6µM*	-23.6%	?	11.9%
CCCCNC(=S)Nc1ccc(SC(F)F)cc1	?	?	11.2µM*	19.5%	?	-21.7%[11.4 µM]
Cc1noc(C)c1S(=O)(=O)N1CCN(Cc2ccc3c(c2)OCO3)CC1	?	-16.2%	17.4%	-5.9%	0.6%	7.08µM*
CCc1nnc(N/N=C/c2ccc(-c3ccc([N+](=O)[O-])cc3)o2)n1N	?	0.6%	-9.5%	74.5%	11.7µM*	-8.3%
O=C(CN1C2=NCCCN2c2ccccc21)c1ccc([N+](=O)[O-])cc1	?	-3.4%	11.2µM*	-9.2%	1.85µM*	-14.7%
Cc1cccc(NC(=O)CS(=O)(=O)c2nc(-c3ccccc3)cn2-c2cccc(Cl)c2)c1C	.	4.6%	.	.	.	.
COc1cc(OC)cc(C(=O)Nc2ccc(-c3nc4cc(C(C)C)ccc4o3)cc2)c1	.	8.9%	.	.	.	.
Nc1nc(-c2ccccc2)c(N=Nc2cccc3ccccc23)s1	?	-3.4%	?	15.8µM*	11.2%	-22.4%
Cc1ccc2oc(=O)c3cc(C(=O)NCCCN4CC(C)CC(C)C4)sc3c2c1 (configuration not stated)	3.4%	-12.7%	?	-2.2%	2.08µM*	-9.7%
COc1cccc(CNC(=O)C(NS(=O)(=O)c2ccc3c(c2)oc(=O)n3C)C(C)C)c1 (configuration not stated)	.	-17.6%	.	.	.	.
O=C(O)c1cc(S(=O)(=O)N2CCN(C(c3ccccc3)c3ccccc3)CC2)ccc1Cl	9.28µM*	-2.6%	2.1%	-15.3%	11.7µM*	-26.3%
Cc1c(C(C)C)c(=O)n(-c2ccc(S(=O)(=O)NCc3ccccc3)cc2)n1C	?	?	0.891µM*	-16.2%	-1.3%	-2.8%
COc1ccc2ccccc2c1/C=N/NC(=O)c1cccc(Br)c1	54.3%	?	?	20.0%	6.3%	-35.4%
COc1ccc(CC(=O)Nc2cccc(S(=O)(=O)N3CCCC3)c2)cc1OC	?	8.3%	4.47µM*	-6.1%	?	-1.0%
COc1ccc(CCNC(=O)CS(=O)Cc2nc(-c3ccc(C)cc3)oc2C)c(OC)c1 (configuration not stated)	.	-5.2%	.	.	.	.
COc1ccc(C)cc1NC(=O)CNC(c1ccccc1)c1ccccc1	?	-3.5%	?	2.1%	7.38µM*	-2.5%
COCC(C)Nc1ncnc2c1cnn2-c1ccc(C)c(C)c1 (configuration not stated)	.	-3.8%	.	.	.	.
CCN(CC)S(=O)(=O)c1ccc(C(=O)Nc2ccc(Cc3ccncc3)cc2)cc1	3.9%	-0.5%	3.16µM*	-27.8%	?	49.4%
Cn1nc(C(=O)NCc2cccc(Cl)c2)c2c1-c1ccccc1SC2	.	1.2%	.	.	.	.
OCC1(Cc2ccccc2C(F)(F)F)CCN(Cc2ccccc2)CC1	?	4.3%	-19.2%	2.0%	11.7µM*	33.1%
O=c1[nH]c2ccccc2c(O)c1SCCO	63.6%	4.5%	23.4%	2.3%	5.3%	-17.0%
